F-actin modifier = cytoskeleton assembly modification; inhibition, % at 2 µM; HUVEC TNFa F-actin phalloidin imaging, high content; AID 836; 91,000 tested, 0.18% active;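 active = inhibition above the batch mean plus 3 SD and confirmed as a hit by visual image inspection, cut at about 30% in these data, passing the limit was not always enough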
E-sel TNF inh = blocks E-selectin expression induced by TNF alpha | 120,000 tested, 0.71% active | inhibition, % at 2 µM | HUVEC TNFa-induced E-selectin immunofluorescence, high content;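 active = inhibition above the batch mean plus 3 SD, and confirmed as a hit on visual image review, cut at about 43% in these data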;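 also: 0% = TNF-stimulated DMSO wells and 100% = unstimulated control wells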
HUVEC tox TNFa = toxic to HUVEC cells under TNF alpha stimulation; 93,000 tested, 0.17% active; HUVEC TNFalpha-stimulated, Hoechst cell count, imaging; cell count reduction, % at 2 µM; AID 848;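 active = cell count reduction exceeding the screen mean by over 5 SD, scaled to untreated wells per plate, cut at about 78% in these data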;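 also: cells counted after 24 h of TNF alpha exposure following the 1 h pretreatment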
VCAM1 TNFa inh = reduces TNF alpha induced VCAM1 expression in HUVEC | HUVEC TNFa-induced VCAM-1 immunofluorescence, high-content imaging | AID 802 | 95,000 tested, 0.48% active | inhibition, % at 2 µM;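 active = inhibition above the batch mean plus 3 SD, with images confirmed as a hit by eye, cut at about 37% in these data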;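 also: 0% = TNF-stimulated DMSO wells and 100% = unstimulated control wells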
An asterisk follows results filed as active; . = no result given. A selection: hits, their analogues and other compounds. The true share with any hit is near 1.2%.

SMILES	F-actin modifier	E-sel TNF inh	HUVEC tox TNFa	VCAM1 TNFa inh
Cc1cccc(NC(=O)Cn2nc(C(F)(F)F)cc2C2CC2)c1	40*	-27	-13	-48
O=[N+]([O-])c1cnc2nc(-c3ccncc3)nn2c1O	.	-18	.	.
Cc1ccc(C)c(N2CCN(C(=O)c3cc(S(=O)(=O)N4CCOCC4)ccc3F)CC2)c1	.	19	.	.
CCOc1ccccc1C(=O)Nc1ccc(-c2nnc(-c3ccc(C)cc3)o2)cc1	2	72*	6	-15
O=C(Nc1ccc(Br)cc1)c1ccc(N2C(=O)C3CC=C(Cl)CC3C2=O)cc1 (configuration not stated)	.	6	2	-8
CC(NC(=O)CCc1ccccc1)c1cc2c(cc1Cl)OCCO2 (configuration not stated)	.	-3	.	.
O=C1CC(N2CCOCC2)C(=O)N1Cc1ccc(N2CCCC2=O)cc1 (configuration not stated)	-17	-12	-15	-3
CCC(C)c1ccccc1OCCCCN1CCCC1 (configuration not stated)	.	64*	.	.
CCOc1ccc2nc(C)cc(Nc3ccc4c(c3)OCCO4)c2c1	68*	6	-32	12
COc1ccc(NC(=O)CC2C(=O)N(c3cccc(OC)c3)C(=O)N2CCC(C)C)cc1 (configuration not stated)	13	13	-42	-4
CCCCCOC(=O)Cn1c(SCC(=O)Nc2ccccc2)nc2c1c(=O)[nH]c(=O)n2C	-30	74*	-16	-1
Cn1c(SCC(=O)NC2CC2)nnc1-c1ccco1	.	-7	.	.
CC(C)CN(C(=O)COC(=O)Cc1c[nH]c2ccccc12)C1CCS(=O)(=O)C1 (configuration not stated)	41	.	-25	-4
COc1ccc(S(=O)(=O)N(CC(=O)O)c2ccccn2)cc1	-16	5	-7	10
Cc1ccc2nc(-c3ccc(NC(=O)CCN4C(=O)c5ccccc5C4=O)cc3)sc2c1	.	65*	.	.
COc1ccc(/C=N/n2cc(-c3ccccc3)nc2N)cc1	.	65*	.	.
CCOC(=O)c1cc2c(ccn2C)n1Cc1ccccc1C	63*	38	-3	6
Cc1cc(C)c2c(n1)sc1c(N3CCOCC3)ncnc12	-33	-12	11	61*
O=C(CSc1ncn(-c2ccccc2)n1)Nc1ccc2c(c1)OCCO2	.	72*	.	.
COc1ccccc1/C=C(/C(=O)OCC(=O)N(C)Cc1ccccc1)c1ccccc1	.	-8	.	.
CC1(C)CC(=O)C2=C(C1)NCN(Cc1ccc3c(c1)OCO3)C2	1	49*	-9	7
CCSC1=NCCN1C(=O)C(C)(C)Oc1ccc(Cl)cc1	.	1	.	.
O=c1cc(-c2ccc(F)cc2)oc2ccccc12	4	44*	-31	14
Cn1c(C(=O)OC(C(=O)NCc2ccco2)c2ccncc2)cc2sccc21 (configuration not stated)	-6	-17	-6	0
Cc1cc(C)c(C(=O)Nc2ccc(Br)c(C(F)(F)F)c2)c(C)c1	.	12	.	.
SMILES	F-actin modifier	E-sel TNF inh	HUVEC tox TNFa	VCAM1 TNFa inh
CCOC(=O)CSc1nc(C2CC2)nc2ccccc12	48	8	5	-6
O=C(Nc1ccccc1)N(CCc1ccncc1)C1CCCCC1	8	98*	-13	2
Cc1c(CCO)c(=O)[nH]n1C(=O)c1ccc(F)cc1	-3	17	-26	11
CCOc1ccccc1NC(=O)CSc1nnc2ccc(-c3cccnc3)nn12	.	-77	.	.
O=C(Nc1cc(=O)[nH]c2ncnn12)c1ccccc1	-16	-6	-6	3
NS(=O)(=O)c1cccc(NC(=O)Cc2ccc(Cl)c(Cl)c2)c1	.	-30	.	.
COC(=O)CNC(=O)c1sc2ncn(CC(=O)Nc3ccc(C)c(Cl)c3)c(=O)c2c1C	.	-10	.	.
N#Cc1c(SCC(N)=O)nc2c(c1-c1ccc(OCc3ccccc3)cc1)CCCC2	-15	-32	-36	-27
O=C(Nc1ccccc1)c1nnsc1S(=O)c1ccc(Cl)cc1 (configuration not stated)	25	80*	4	43*
CN(C)c1ccc(NC(=O)COC(=O)Cn2nnc3ccccc32)cc1	.	89*	.	.
Cc1ccc(-c2ccc(=O)n(CC(=O)NCc3ccco3)n2)cc1	57	-17	-22	6
Cc1ccc(C(=O)NCc2ccco2)cc1S(=O)(=O)Nc1cccc(Cl)c1	-11	4	-4	-4
COc1ccccc1N(CC(=O)N/N=C(\C)c1cccc(Br)c1)S(C)(=O)=O	.	-15	.	.
Cc1cc([N+](=O)[O-])nn1CCCC(=O)Nc1sc2c(c1C(N)=O)CCC(C)C2 (configuration not stated)	.	84*	.	.

Bioassay records (PubChem)
